This is a sample that favours compounds with a hit; in the whole collection about 9.2% have one here.
ELG1 DNA repair: qHTS screen for small molecules that inhibit ELG1-dependent DNA repair in human embryonic kidney (HEK293T) cells expressing luciferase-tagged ELG1; Potency, µM (top dose mostly 46.1 µM), without a hit: at the top dose activity change, negative = inhibition, hits mostly inhibitors; HEK293T ELG1-luciferase reporter, luminescence, 16 h; DNA damage induced by 5-fluorouridine; AID 504467, 2011; 2.3% of 330,000 active; note: % is set by controls: 0 for no effect and ±100 for the full control effect; nearly all actives have a fitted effect of over 55% in size
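Step one: seed 2,000 cells per well. Step two: pin-transfer compound or DMSO alongside 5-fluorouridine. Step three: incubate 16 hr, 37 °C, 5% CO2. Step four: add ONE-Glo, wait 30 min, read luminescence.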
SMN2 splice up: qHTS Assay for Enhancers of SMN2 Splice Variant Expression | 2.8% of 210,000 active | HEK293 SMN2-luciferase splicing reporter, luminescence, 30-36 h | Potency, µM (series often up to 46.1 µM), inactives show at the top dose activity change, positive = activation, actives largely listed as activators; note: % of control where 0% means no effect; nearly all actives have a fitted effect of over 55% in size
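HEK293 cells carry an SMN2 […]–luciferase reporter in which exon 7 inclusion puts luciferase in frame. Cells were plated 10-12 h before compound addition, then incubated 30-36 h at 37C. ONE-Glo luminescence was read; sodium butyrate at 4.5 mM final served as control.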
Rab9 prom act: qHTS Assay for Rab9 Promoter Activators | Huh7 Rab9 promoter-luciferase reporter, luminescence, 24 h | Potency, µM (series often up to 9.22 µM), without a hit: at the top dose activation, negative = inhibition, hits mostly activators | 2.8% of 320,000 active; note: % of control where 0% means no effect; nearly all actives have a fitted effect of over 60% in size
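Huh7 cells stably carrying Rab9 promoter–luciferase reporter, plated 1500 cells/well, compound added after 2 h and incubated 24 h at 37 °C; luciferase luminescence then read after 10 min with detection reagent.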
NPC1 prom act: qHTS Assay for NPC1 Promoter Activators. AID 485313, 2010. 2.4% of 320,000 active. Potency, µM (doses to about 9.22 µM), for the others: at the top dose activation, most hits filed as activators. Huh7 NPC1 promoter luciferase reporter, 24 h; note: % of control where 0% means no effect; nearly all actives have a fitted effect of over 60% in size
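Readout is luciferase luminescence, reflecting NPC1 promoter activation in stably transfected Huh7 cells after 24 h compound exposure at 37 °C in reduced-serum medium with 10% FBS.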
FLuc modulator: qHTS profiling assay for firefly luciferase inhibitor/activator using purifed enzyme and Km concentrations of substrates (counterscreen for miR-21 project) | Luciferin 4-monooxygenase (Photinus pyralis), P08659 | purified FLuc, Km substrates, luminescence inhibition | Potency, µM (doses to about 57.5 µM), inactives show at the highest dose activity change, negative = inhibition, most hits filed as inhibitors | 6.9% of 360,000 active;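 note: plate controls were vehicle for no effect and reference inhibitor for full effect; nearly all actives have a fitted effect of over 55% in size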
Target sequence (P08659 whole entry, looked up): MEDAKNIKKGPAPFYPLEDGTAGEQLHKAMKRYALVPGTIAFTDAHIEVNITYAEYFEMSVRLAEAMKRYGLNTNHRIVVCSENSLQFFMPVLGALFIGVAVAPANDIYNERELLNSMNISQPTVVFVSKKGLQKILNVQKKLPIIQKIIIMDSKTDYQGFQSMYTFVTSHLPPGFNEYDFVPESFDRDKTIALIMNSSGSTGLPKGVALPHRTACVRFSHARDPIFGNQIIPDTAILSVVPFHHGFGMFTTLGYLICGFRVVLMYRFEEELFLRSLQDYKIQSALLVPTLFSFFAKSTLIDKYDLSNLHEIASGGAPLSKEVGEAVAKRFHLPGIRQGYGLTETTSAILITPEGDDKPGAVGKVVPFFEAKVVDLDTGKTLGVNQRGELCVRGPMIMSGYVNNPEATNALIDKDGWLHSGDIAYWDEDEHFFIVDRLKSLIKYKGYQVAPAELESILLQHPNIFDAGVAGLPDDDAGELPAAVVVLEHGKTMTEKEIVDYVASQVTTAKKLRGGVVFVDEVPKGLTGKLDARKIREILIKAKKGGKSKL
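Purified P. pyralis luciferase (10nM final) with 10uM D-luciferin and 10uM ATP (Km levels) in 50mM Tris acetate pH 7.5, 10mM Mg acetate, 0.01% Tween-20, 0.05% BSA; qHTS 6-point titration, ~60 µM downward; luminescence read.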
ELG1 genotoxic: qHTS screen for small molecules that induce genotoxicity in human embryonic kidney (HEK293T) cells expressing luciferase-tagged ELG1. HEK293T ELG1-luciferase reporter, luminescence, 16 h. Potency, µM (titrated, usually from 46 µM), inactives show at the top dose activity change, positive = activation, most hits filed as activators. 1.3% of 330,000 active. AID 504466, 2011; note: % of control where 0% means no effect; nearly all actives have a fitted effect of over 60% in size
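16 hr compound incubation (37 °C, 5% CO2) of HEK293T cells carrying luciferase-tagged ELG1; luciferase then measured by ONE-Glo luminescence after 30 min at RT.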
* = called active by the depositor; ? = inconclusive; nt = no result given. Calls come from the whole dose curve; as a rule, active = well fitted curve in the direction sought with a large enough effect; inconclusive = small, poorly fitted or top-dose-only effect, or another doubt; inactive = no such curve, though single readings can be large; an effect the other way counts as inactive or inconclusive. Potency is the fitted concentration of half-maximal effect.

SMILES	ELG1 DNA repair	SMN2 splice up	Rab9 prom act	NPC1 prom act	FLuc modulator	ELG1 genotoxic
CCOC(=O)c1c(C)n(C)c2ccc(OCC(O)Cn3nc(C)c(Br)c3C)cc12 (stereo unspecified)	21µM*	3%	0%	-1%	-10%	-9%
NC(=O)COC(=O)[C@H](Cc1c[nH]c2ccccc12)NC(=O)c1ccc(F)cc1	4%	nt	3%	-4%	24µM*	-2%
Cc1ccc(-c2nc3scc(CCNC(=O)Cc4ccc(Cl)cc4)n3n2)cc1	nt	nt	nt	nt	4%	nt
CN1CCN(c2ccc(NC(=O)c3ccc(-c4ccc(Cl)cc4)o3)cc2)CC1	?	nt	0%	2%	24µM*	-11%
O=C(Nc1cccc(S(=O)(=O)N2CCCCC2)c1)c1ccc(Cl)nc1	21µM*	nt	nt	nt	nt	-6%
CCOCCCNc1nc2ccccc2[nH]1	26%	24%	4%	-1%	-2%	-1%
O=C(Nc1ccc2ccccc2n1)C1CCCCC1	?	nt	0.79µM*	1.1µM*	6µM*	?
O=C(c1cccs1)N1CCc2ccccc21	?	14µM*	?	?	27µM*	?
CCN(CC(=O)Nc1ccccc1C(F)(F)F)C(=O)c1cc(S(=O)(=O)N2CCCCCC2)ccc1OC	?	nt	-10%	-1%	4%	-5%
CC(=O)c1ccc(N2CCN(C(=O)c3cc4c(s3)CCCC4)CC2)cc1	9%	11%	17%	5%	24µM*	14%
FC(F)(F)c1ccccc1-n1c(-c2cnccn2)n[nH]c1=S	?	nt	11%	11%	17µM*	?
O=C(COC(=O)c1ccco1)Nc1cccc(Br)c1	2%	-11%	4%	-3%	-10%	-1%
CC(C)(C)c1ccc(Oc2ccc(NC(=O)c3ccco3)cn2)cc1	-22%	nt	-32%	-12%	?	-10%
Cc1ccsc1/C=N/Nc1ncc(Cl)cc1Cl	?	?	?	2.8µM*	2.7µM*	?
COc1ccc(N(C(=O)c2ccc(Cl)cc2)S(=O)(=O)c2ccc(C)cc2)cc1	nt	-4%	nt	nt	-2%	nt
CN(c1ccc(F)cc1)S(=O)(=O)c1ccc(Cl)c(C(=O)Nc2ccncc2)c1	12µM*	nt	-8%	-2%	5%	-4%
Cc1nc2c(c(C)nn2-c2ccccc2)c(C)c1CCC(=O)Nc1ccc(F)cc1	nt	-29%	nt	nt	4%	nt
CC1=NNC(=O)C1CC(=O)N/N=C/C(C)=C/c1ccccc1 (stereo unspecified)	25%	16%	-1%	-2%	?	3%
CNC(=O)c1ccc(-c2ccccc2)s1	?	7%	?	?	13µM*	?
CCOC(=O)C(Cc1c[nH]c2ccccc12)NC(=O)c1ccco1 (stereo unspecified)	19%	-9%	-10%	1%	21µM*	20%
CCCCC/C=C\C\C=C/C=C/C=C/[C@@H](SC[C@H](N)C(=O)NCC(=O)O)[C@@H](O)CCCC(=O)O	nt	-10%	nt	nt	nt	nt
O=C(Nc1ccc2c(c1)C(=O)OC2)c1ccc(C(F)(F)F)cc1	0%	nt	9%	9%	4%	8%
Cc1ccc(C)c(/C=C2\N=C(c3ccccc3F)OC2=O)c1	-10%	nt	6%	-8%	?	2%
O=C(c1cccc(S(=O)(=O)N2CCCC2)c1)N1CCN(c2ncccn2)CC1	8%	-8%	1%	-2%	3%	1%
C/C=C\C=C\C(=O)N1CC2(CC(c3cccc(NC(=O)COc4ccc(Cl)cc4)c3)=NO2)C[C@H]1C(N)=O (stereo partly specified)	?	nt	-3%	-2%	9.5µM*	-4%
SMILES	ELG1 DNA repair	SMN2 splice up	Rab9 prom act	NPC1 prom act	FLuc modulator	ELG1 genotoxic
Cc1nc2ccc(NC(=O)c3ccc4ccccc4n3)cc2s1	?	35µM*	3.5µM*	2.8µM*	6µM*	?
N/C(=N\OC(=O)c1ccco1)c1cccc([N+](=O)[O-])c1	?	nt	17%	21%	24µM*	?
c1cc2c(cc1NC1CCCCCC1)OCO2	?	nt	10%	-3%	?	4%
COc1ccc(C2c3cc(OC)c(OC)cc3CC(=O)N2c2cccc(C#N)c2)cc1 (stereo unspecified)	nt	3%	nt	nt	2%	nt
COc1ccccc1NC(NC(=O)c1cccnc1)C(Cl)(Cl)Cl (stereo unspecified)	-11%	-4%	1%	-3%	4%	-10%
Cc1csc(NC(=O)c2ccc3c(c2)OCO3)n1	?	nt	18%	?	3.4µM*	?
Cc1ccc(NC(=O)c2ccc3ncsc3c2)cc1S(=O)(=O)N(C)C	?	nt	0.35µM*	0.35µM*	2.1µM*	?
Cc1nc(NC(=O)CSc2nnc(C3CC3)n2N)c(Cl)cc1Cl	0%	nt	nt	nt	nt	-1%
Cc1ccsc1CCNC(=O)C1CCC(=O)N(CCc2cccc(F)c2)C1 (stereo unspecified)	?	nt	2.5µM*	2.8µM*	21µM*	?
O=C1CCCS(=O)(=O)c2ccccc21	6%	nt	1%	-3%	4%	2%
C#CCn1cc(/C=N/Nc2nc3ccccc3[nH]2)c2ccccc21	?	?	4%	-2%	19µM*	12%
O=C(/C=C/NNC(=O)c1ccc(Br)cc1)c1ccccc1	?	-12%	-3%	-3%	?	?

Screening results deposited in PubChem BioAssay by National Center for Advancing Translational Sciences (NCATS).
